Assay in all cases: NCI-60 one-dose screen, 48 h (100 = growth as untreated, 0 = no growth, -100 = all killed)
Common to all, as to conditions: 10 µM

The test system of assay [1] is HCT-15 colon.
Assay [2] has as its system HT29 colon.
The test system of assay [3] is SNB-75 CNS.
Assay [4] concerns SNB-19 CNS.
The subject of assay [5] is U251 CNS.
The test system of assay [6] is PC-3 prostate.
The test system of assay [7] is SK-MEL-5 melanoma.
The subject of assay [8] is UACC-62 melanoma.
The test system of assay [9] is LOX IMVI melanoma.
The test system of assay [10] is SK-MEL-28 melanoma.

Data on 26 compounds can be found in PubChem BioAssay (NCI).

Compounds without any hit were thinned out: in the full panel of roughly 83,000, 20% have a hit.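 Results are percent growth after 48 hours of single-concentration exposure. 100 means growth as in untreated cells, lower positive values show inhibition; negative values down to -100 show cell death.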 A number with no mark means an inactive call. Activity calls are given as the source filed them. How the source made its calls: active means growth percent below 10; inactive means the rest.

Take `COc1cc(/C=C/c2cc(/C=C/c3ccc(O)c(OC)c3)nc(N)n2)ccc1O`: the growth in [1] is 29.5%; in assay [2], -76.2% (active); in [3], 5.5% (active); in assay [4], 23.2%; in assay [5] it was 2.97% (active); in assay [6] it was 13%. The growth is -18.4% (active) in assay [7], -57.7% (active) in [8], -16.1% (active) in [9] and 9.55% (active) in assay [10].
With `CCCc1cn(CC(=O)Nc2nc3ccccc3s2)nn1`, the growth in assay [1] was 108%; in assay [2], 104%; in assay [3], 101%; in assay [4], 102%; in assay [5], 97.8%; in assay [6] it was 96.3%. In addition, the growth in [7] was 99.5%; in [8] it was 98.1%; in [9], 96.6%; in [10], 103%.
Take `COc1cc(C(=O)/C=C/c2c[nH]c3ccccc23)cc(OC)c1OC`: the growth is 19% in assay [1]; -21.1% (active) in [2]; 45.9% in assay [3]; 34.9% in assay [4]; 14.7% in assay [5]; 35.4% in assay [6]. Further, the growth in assay [7] was -53.1% (active); in assay [8] it was 30.6%; in [9] it was 14.4%; in assay [10], 64.7%.
With `CCOC(=O)c1cc(C(=O)c2ccc(F)cc2F)n2ccccc12`, the growth in assay [1] was 79.9%; in assay [2], 77.4%; in assay [3] it was 83.6%; in assay [4], 84.3%; in assay [5] it was 79.4%; in [6], 75.6%. For the same compound, the growth in assay [7] was 92.6%; in assay [8] it was 86.4%; in assay [9], 90.4%; in [10], 115%.
For `CS(=O)(=O)c1nccc(-c2c(-c3cccc(O)c3)nc3sccn23)n1`, the growth is 101% in [1]; 91.7% in [2]; 70.4% in assay [3]; 103% in assay [4]; 91.9% in assay [5]; 96.8% in assay [6]. Moreover, the growth is 86% in [7], 85.9% in [8], 91.5% in [9] and 94% in assay [10].
In the case of `C#CCOc1c(OC)cc(C(=O)/C(C)=C/c2cccc(N=[N+]=[N-])c2)cc1OC`, the growth in [1] was 18.7%; in assay [2], 2.11% (active); in assay [3], 15.1%; in assay [4], 34.5%; in [5], 18.7%; in assay [6], 22.7%. Further, the growth is 35.2% in assay [7], 37.7% in assay [8], 30.4% in assay [9] and 58.8% in assay [10].
Turning to `c1ccc(CSc2ncccc2-c2nnc(SCCN3CCOCC3)o2)cc1`, the growth in [1] is 105%; in assay [2], 111%; in assay [3], 79.6%; in assay [4], 115%; in assay [5], 117%; in [6], 111%. Moreover, the growth is 102% in [7], 113% in assay [8], 108% in assay [9] and 107% in assay [10].
As for `Cc1nc2n(c(=O)c1CCN1CCC(c3noc4cc(F)ccc34)CC1)CCC[C@@H]2O`, the growth in assay [1] was 93.8%; in assay [2] it was 95.2%; in assay [3], 87.1%; in assay [4] it was 102%; in assay [5] it was 93.7%; in [6] it was 91.3%. The growth is 100% in [7], 98.2% in assay [8], 97.4% in assay [9] and 97.9% in [10].
`CCOC(=O)Cn1c(=O)c2sc3ncccc3c2n2nnc(-c3ccccc3)c12`: the growth is 107% in assay [1]; 107% in assay [2]; 77.2% in assay [3]; 101% in assay [4]; 104% in [5]; 94.8% in assay [6]. Moreover, the growth in assay [7] is 104%; in assay [8], 90.5%; in assay [9], 97.4%; in assay [10] it was 104%.
`CCCCCOC(=O)Nc1nc(=O)n(C2O[C@H](C)[C@@H](O)[C@H]2O)cc1F` (stereo not given in full): the growth in [1] is 101%; in [2], 99.9%; in [3], 77.1%; in assay [4] it was 101%; in [5] it was 94.8%; in assay [6] it was 90.9%. The growth in [7] is 99.8%; in assay [8], 95%; in assay [9], 100%; in [10], 115%.
For the compound `NS(=O)(=O)c1ccc(N2N=C(c3ccccc3)CCC2=O)cc1`, the growth in assay [1] was 109%; in [2], 98.6%; in assay [3] it was 108%; in assay [4], 94.7%; in assay [5], 104%; in [6] it was 105%. The growth in assay [7] is 105%; in assay [8], 106%; in assay [9] it was 108%; in assay [10], 120%.
With `Nc1nc(Cn2c(-c3nonc3N)nc3ccccc32)nc(N2CCCCC2)n1`, the growth in assay [1] was 84.8%; in assay [2], 105%; in assay [3], 76.4%; in assay [4] it was 87%; in assay [5], 96.9%; in assay [6], 78%. The growth was 83.2% in assay [7], 84.3% in assay [8], 90% in assay [9] and 95% in [10].
As for `COC1=CC(=O)OC(c2ccc(OC)cc2)C1` (stereo not given), the growth in assay [1] is 121%; in [2] it was 110%; in assay [3], 86.3%; in assay [4], 104%; in assay [5], 117%; in [6], 105%. Moreover, the growth in assay [7] was 106%; in [8], 101%; in [9] it was 94.9%; in [10], 123%.
Regarding `Cc1cc(CSc2ccccc2C(=O)N2CC=C(c3ccccc3)CC2)on1`, the growth in assay [1] is 95.2%; in [2], 84.2%; in assay [3] it was 90.3%; in assay [4], 104%; in assay [5], 98.7%; in [6], 82.9%. For the same compound, the growth in assay [7] was 97.5%; in assay [8] it was 90.4%; in [9], 92.1%; in assay [10], 98.1%.
As to `CC(C)CCN(CCC(C)C)CC(=O)Nc1ccc(S(=O)(=O)c2ccc(NC(=O)CN(CCC(C)C)CCC(C)C)cc2)cc1`, the growth in [1] was 10.4%; in [2], 10.3%; in assay [3] it was 79.3%; in assay [4], 52.6%; in [5], 10.5%; in [6] it was 39.7%. The growth in [7] was 47%; in assay [8] it was 29.7%; in assay [9] it was -78.4% (active); in [10], 72.6%.
For the compound `COc1cc(-c2nn(-c3cccc(NC(=O)NCCNS(=O)(=O)c4ccc(Cl)cc4)c3)cc2-c2ccncc2)ccc1Cl`, the growth in assay [1] is 26.5%; in assay [2], -24.4% (active); in [3], 0.927% (active); in assay [4], 38.1%; in assay [5], -0.109% (active); in assay [6] it was 7.5% (active). The growth is -74.6% (active) in [7], 25.6% in assay [8], -0.864% (active) in assay [9] and 21.4% in assay [10].
For `CC(=O)N[C@H](C(=O)N[C@@H](CCCNC(=N)N)C(=O)N[C@@H](CCCCN)C(=O)N[C@@H](CCCNC(=N)N)C(=O)N[C@]1(C)CCCCCC/C=C\CCC[C@@](C)(C(=O)N[C@@H](CCCNC(=N)N)C(=O)N[C@@H](CCC(=O)O)C(=O)N[C@@H](CC(C)C)C(=O)N[C@H](C(=O)N[C@@H](CCC(=O)O)C(N)=O)C(C)C)NC(=O)[C@H](CCC(N)=O)NC(=O)[C@H](CC(C)C)NC(=O)[C@H](CC(C)C)NC(=O)[C@H](CCCNC(=N)N)NC(=O)[C@H](CCCNC(=N)N)NC(=O)[C@H](CC(C)C)NC1=O)C(C)C`, the growth in [1] is -10.8% (active); in assay [2] it was 15.7%; in [3], 2.79% (active); in assay [4], 6.45% (active); in [5], -40.9% (active); in [6], -4.64% (active). The growth in assay [7] is -68.8% (active); in assay [8] it was -43.3% (active); in assay [9], 29.4%; in [10], -29.7% (active).
For the compound `CCOC(=O)c1cocc1C(=O)O`, the growth in assay [1] was 103%; in [2] it was 110%; in [3] it was 83.3%; in assay [4], 107%; in assay [5] it was 103%; in assay [6] it was 112%. For the same compound, the growth in [7] was 104%; in [8], 116%; in assay [9], 103%; in assay [10], 104%.
As to `C(=N\Nc1ncnc2sc3c(c12)CCNC3)/c1cccc2ccccc12`, the growth was 18.9% in assay [1]; 16.8% in assay [2]; 62.5% in assay [3]; 79.1% in assay [4]; 83% in assay [5]; 76.9% in assay [6]. The growth in assay [7] is 97.1%; in assay [8], 101%; in assay [9], 50.4%; in assay [10], 103%.
On to `COc1cc(C2CC(c3cc(Cl)c(C)cc3O)=NN2c2ccc(S(N)(=O)=O)cc2)cc(OC)c1OC` (stereo not given), for which the growth in [1] was 16.7%; in assay [2], 1.52% (active); in [3], 45.7%; in assay [4], 48.7%; in assay [5], 16.9%; in assay [6], 0.104% (active). Further, the growth in assay [7] was -4.95% (active); in assay [8] it was 16.3%; in [9] it was 16.2%; in assay [10] it was 31.7%.
Take `Cc1ccc(/C=C2/C(=O)N(C)c3ccc(S(=O)(=O)Nc4ccc(C(C)(C)C)cc4)cc32)s1`: the growth is 83.8% in assay [1]; 75.7% in assay [2]; -9.41% (active) in assay [3]; 66.6% in [4]; 62.6% in assay [5]; 56.6% in [6]. For the same compound, the growth was 89.4% in assay [7], 74.9% in assay [8], 58.1% in assay [9] and 81.8% in [10].
For `Cc1ccc(S(=O)(=O)N(C)CCCCCC(=O)O)cc1`, the growth in assay [1] is 97.8%; in assay [2] it was 92.5%; in assay [3] it was 94%; in assay [4] it was 108%; in assay [5] it was 104%; in [6], 98.2%. Further, the growth is 105% in assay [7], 106% in [8], 95.4% in [9] and 105% in assay [10].
As for `Brc1ccc2c(c1)-c1ccccc1C1=NCCN12`, the growth in assay [1] was 1.51% (active); in assay [2], -14.9% (active); in assay [3] it was 8.5% (active); in assay [4] it was 16.2%; in assay [5], -10.7% (active); in assay [6], 2.13% (active). For the same compound, the growth in [7] is -77.2% (active); in assay [8], -13.4% (active); in assay [9], -69.4% (active); in assay [10], 0.722% (active).
On to `O=C1CSC(=S)N1/N=C/c1ccc(Cl)s1`, for which the growth in [1] was 97.9%; in [2], 110%; in [3] it was 111%; in assay [4], 97.7%; in assay [5], 99.3%; in assay [6] it was 98.1%. For the same compound, the growth in assay [7] was 97%; in [8] it was 100%; in assay [9] it was 88.5%; in assay [10], 107%.
With `CCN(CC)CCOc1ccc2c(c1O)C(=O)c1ccccc1C2=O`, the growth was 74.4% in assay [1]; 68.1% in assay [2]; 79.1% in assay [3]; 82.6% in assay [4]; 77.3% in assay [5]; 85.3% in assay [6]. Besides, the growth in assay [7] was 81.2%; in assay [8], 90.5%; in assay [9], 76.6%; in assay [10] it was 102%.
Consider `CN(C)CCOc1cccc(-c2nc3sccn3c2-c2ccnc(S(C)(=O)=O)n2)c1`, for which the growth in [1] was 92.3%; in assay [2] it was 96.8%; in assay [3] it was 87.7%; in assay [4], 87.5%; in [5], 90%; in assay [6], 80.8%. In addition, the growth in [7] was 98.3%; in assay [8], 91.4%; in assay [9], 92.1%; in assay [10], 100%.
